{"source": "PubChem BioAssay (Tox21)", "note": "Results filed as inconclusive are left out. The source made the active and inactive calls. The call rests on the fitted dose curve. On the % scale 0 is the no-effect control and ±100 the full control effect; potency means the concentration at half of the fitted maximal effect.", "data": [{"system": "estrogen-related receptor alpha (ERRalpha) with PGC-1alpha coactivator, human", "experiment": "qHTS assay to identify small molecule antagonists of the estrogen related receptor signaling pathway with the pleiotropic PPARgamma coactivator (PGC) (AID 1224821); further: nearly all actives have a fitted effect of over 50% in size;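 on activity change, negative = inhibition: lower luminescence signal means antagonism of PGC/ERR signalling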", "settings": "ERR/PGC reporter cell line, luciferase, antagonist mode; series mostly up to 46.1 µM; activity change, negative = inhibition: at the top concentration", "description": "National Center for Advancing Translational Sciences [NCATS]\nNIH Chemical Genomics Center [NCGC]\nU.S. Environmental Protection Agency [EPA]\nNational Institutes of Environmental Health Sciences [NIEHS]\nNational Toxicology Program [NTP]\nU.S. Food and Drug Administration [FDA]\nEstrogen related receptors (ERRs), the first orphan nuclear receptors discovered, play an important role in the control of cellular energy metabolism. ERRs are required for high-energy production in response to the environmental challenges. The pleiotropic PPARgamma coactivator (PGC) is a major partner of ERR and a key regulator in energy homeostasis. Together they have been implicated in the etiology of metabolic disorders such as Type 2 diabetes and metabolic syndrome. ERR-alpha was also identified as an adverse marker for breast cancer progression; ERR-alpha-positive tumors have a poor prognosis. To screen and to identify environmental compounds that perturb the ERR and PGC/ERR signaling pathways could provide valuable information for potential therapeutic or preventive measures in the treatment of metabolic disease. For identifying PGC/ERR antagonists, PGC/ERR cell line (provided by NTP) has been used to screen LOPAC library.\nTox21 Assay Protocol Summary:\nThe PGC/ERR cells were dispensed at 2,000 cells/5 ul/well in 1536-well white plates using a Multidrop dispenser. After the assay plates were incubated at a 37 C/5% CO2 incubator for 6 hours, 23 nL of compounds dissolved in DMSO, positive and negative controls or DMSO only was transferred to the assay plate by a pin tool. The plates were incubated at 37 C for 18 hours. 4 ul/well of One-Glo reagent was added into the assay plates using a Flying Reagent Dispenser. After 30 min incubation at room temperature, the luminescence intensity in the plates was measured using a ViewLux plate reader.", "values": [{"smiles": "CN(C)[C@@H]1C(=O)C(C(N)=O)=C(O)[C@@]2(O)C(=O)C3=C(O)c4c(O)ccc(Cl)c4[C@@H](O)[C@H]3C[C@@H]12", "activity change, negative = inhibition": "-17.7% (inactive)"}, {"smiles": "CC(=O)N1CCN(c2ccc(OC[C@H]3CO[C@](Cn4ccnc4)(c4ccc(Cl)cc4Cl)O3)cc2)CC1", "Potency": "29.8 µM (active)"}, {"smiles": "Clc1ccccc1C(c1ccccc1)(c1ccccc1)n1ccnc1", "Potency": "20.3 µM (active)"}, {"smiles": "CCN(CC)CCCC(C)Nc1c2ccc(Cl)cc2nc2ccc(OC)cc12", "note": "(configuration not stated)", "Potency": "16.8 µM (active)"}, {"smiles": "OCCN1CCN(CC/C=C2/c3ccccc3Sc3ccc(C(F)(F)F)cc32)CC1", "activity change, negative = inhibition": "12.4% (inactive)"}, {"smiles": "COCCCC/C(=N\\OCCN)c1ccc(C(F)(F)F)cc1", "activity change, negative = inhibition": "21.6% (inactive)"}, {"smiles": "OCc1c[nH]c2ccccc12", "activity change, negative = inhibition": "-14.3% [at 92.2 µM] (inactive)"}, {"smiles": "CCCCC(CC)COC(=O)c1ccccc1C(=O)O", "note": "(configuration not stated)", "activity change, negative = inhibition": "-13.2% [at 92.2 µM] (inactive)"}, {"smiles": "O=C(c1ccc(F)cc1)C1CCN(CCn2c(=O)[nH]c3ccccc3c2=O)CC1", "activity change, negative = inhibition": "6.94% (inactive)"}, {"smiles": "Clc1ccc2nsnc2c1NC1=NCCN1", "activity change, negative = inhibition": "-10.4% (inactive)"}, {"smiles": "CCCC1O[C@@H]2C[C@H]3[C@@H]4CCC5=CC(=O)C=C[C@]5(C)[C@H]4[C@@H](O)C[C@]3(C)[C@]2(C(=O)CO)O1", "note": "(some centres not stated)", "activity change, negative = inhibition": "-16.1% (inactive)"}, {"smiles": "C[n+]1cc2c3c(ccc2c2ccc4cc5c(cc4c21)OCO5)OCO3", "Potency": "2.28 µM (active)"}]}]}
